# Results as given in PubChem BioAssay (NCATS).
# Where “and” joins values, the source holds several entries; their conditions need not be identical. Equal entries are not always repeated. Records with an inconclusive call do not appear. Unmarked numbers belong to inactive results. Calls of active or inactive are those of the source. The call rests on the fitted dose curve; in most records, active means well fitted curve in the direction sought with a large enough effect; inconclusive means small, poorly fitted or top-dose-only effect, or another doubt; inactive means no such curve, though single readings can be large; an effect the other way counts as inactive or inconclusive.
# Assays:
# [1] = target: Cellular tumor antigen p53 (Homo sapiens) (UniProt P04637); test: Primary qHTS for small molecule compounds that upregulate eGFP-tagged delta133p53alpha (in N-terminal) cells. (AID 2060322); conditions: NCI-H358 eGFP-delta133p53alpha fluorescence, 24 h; activation: stronger effect = higher value; further: nearly all actives have a fitted effect of over 75% in size; further: potency means the concentration at half of the fitted maximal effect;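 on activation: series mostly up to about 56 µM; 0% = DMSO vehicle and 100% = reference activator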
# Chain of Cellular tumor antigen p53 (Homo sapiens) (P04637 whole entry, looked up): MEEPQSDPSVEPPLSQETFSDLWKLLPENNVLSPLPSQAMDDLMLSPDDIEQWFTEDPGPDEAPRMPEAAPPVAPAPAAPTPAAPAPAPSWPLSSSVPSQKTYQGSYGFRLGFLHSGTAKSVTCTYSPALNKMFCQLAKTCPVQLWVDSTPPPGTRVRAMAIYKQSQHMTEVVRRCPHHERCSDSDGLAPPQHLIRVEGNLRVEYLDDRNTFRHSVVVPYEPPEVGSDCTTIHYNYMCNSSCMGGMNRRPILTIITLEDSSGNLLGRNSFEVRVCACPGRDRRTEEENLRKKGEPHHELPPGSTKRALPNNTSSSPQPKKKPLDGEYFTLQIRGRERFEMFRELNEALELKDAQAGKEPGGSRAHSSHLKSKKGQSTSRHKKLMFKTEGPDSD
# Method in brief: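 NCI-H358 cells pre-induced 24 h with 10 ng/ml doxycycline to express N-terminal eGFP-delta133p53alpha, then dosed 24 h at 37C without doxycycline; fixed, Hoechst-stained, GFP intensity by laser scanning cytometry, normalized to DMSO (0%) and 57.5 uM 5-azacytidine (100%).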
# [2] = target: Aldehyde dehydrogenase, mitochondrial (Homo sapiens) (UniProt P05091); test: qHTS for Inhibitors of the Aldehyde Dehydrogenase Family (ALDH2) Primary screen (AID 2061308);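 further: plate controls were vehicle for no effect and reference inhibitor for full effect; nearly all actives have a fitted effect of over 55% in size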
# [3] = target: Retinaldehyde dehydrogenase 3 (Homo sapiens) (UniProt P47895); test: qHTS for Inhibitors of the Aldehyde Dehydrogenase Family (ALDH1A3) Primary screen (AID 2061315);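 further: plate controls were DMSO vehicle for no effect and reference inhibitor for full effect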
# [4] = BET inhibitor-based combinations targeting novel dependencies in MECOM-rearranged (r) AML: SET-2 cell line (AID 2202231); conditions: SET-2 AML cells viability, CellTiter-Glo luminescence, 48 h; viability: stronger effect = lower value, concentration not given here; further: nearly all actives have a fitted effect of over 35% in size; further: potency means the concentration at half of the fitted maximal effect;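 on viability: plate controls were DMSO treated cells for no effect and wells without cells for full effect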
# Method in brief: (§1)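 Luminescent ATP readout (CellTiter-Glo) after 48 hr drug exposure gives viability. Curves span 11 concentrations and are normalized to DMSO and empty wells. Activity is reported as area under the curve and its Z-transform within each cell line.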
# [5] = BET inhibitor-based combinations targeting novel dependencies in MECOM-rearranged (r) AML: OCI-AML3 cell line (AID 2202232); conditions: Potency: OCI-AML3 viability; further: nearly all actives have a fitted effect of over 35% in size; further: potency means the concentration at half of the fitted maximal effect
# Method in brief: as §1
# [6] = BET inhibitor-based combinations targeting novel dependencies in MECOM-rearranged (r) AML: MV-4-11 cell line (AID 2202233); further: nearly all actives have a fitted effect of over 45% in size; further: potency means the concentration at half of the fitted maximal effect
# Method in brief: (§2)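 Luminescent ATP readout (CellTiter-Glo, 15 min at room temperature) after 48 hr drug exposure gave viability. Dose-response curves, normalized to DMSO and empty-well controls, were summarized as area under the curve and its mean-centred Z-score.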
# [7] = BET inhibitor-based combinations targeting novel dependencies in MECOM-rearranged (r) AML: HNT-34 cell line (AID 2202234); further: nearly all actives have a fitted effect of over 35% in size; further: potency means the concentration at half of the fitted maximal effect
# Method in brief: as §2
# [8] = BET inhibitor-based combinations targeting novel dependencies in MECOM-rearranged (r) AML: UCSD-AML1 cell line (AID 2202235); further: nearly all actives have a fitted effect of over 40% in size; further: potency means the concentration at half of the fitted maximal effect
# Method in brief: as §2
# [9] = BET inhibitor-based combinations targeting novel dependencies in MECOM-rearranged (r) AML: AML-191 cell line (AID 2202236; further: nearly all actives have a fitted effect of over 35% in size; further: potency means the concentration at half of the fitted maximal effect)
# Method in brief: as §1
# [10] = BET inhibitor-based combinations targeting novel dependencies in MECOM-rearranged (r) AML: AML-194 cell line (AID 2202237; further: potency means the concentration at half of the fitted maximal effect; nearly all actives have a fitted effect of over 40% in size)
# Method in brief: as §1
smiles,measurement,setting,value
CC(=O)NC(C)c1ccc(Oc2ccc(OC(C)C)cc2)cc1 (stereo not drawn),activation,[1],15.3%
same,Potency,[2],inactive
same,Potency,[3],inactive
same,viability,[4],87.6%
CC(C)c1cc(C(C)C)c(CC(=O)NS(=O)(=O)Oc2c(C(C)C)cccc2C(C)C)c(C(C)C)c1,activation,[1],11.6% and 19%
same,Potency,[2],inactive
same,Potency,[3],inactive
same,viability,[4],106%
same,Potency,[5],10500 nM (active)
same,Potency,[6],5250 nM (active)
same,Potency,[7],7420 nM (active)
same,Potency,[8],inactive
same,Potency,[9],8330 nM (active)
Cc1nc(NC(=O)N2CCC[C@H]2C(N)=O)sc1-c1ccnc(C(C)(C)C(F)(F)F)c1,activation,[1],-25%
same,Potency,[2],inactive
same,Potency,[3],inactive
same,viability,[4],89%
O=c1cc(N2CCN(c3cccc(C(F)(F)F)c3)CC2)[nH]c(=O)n1C1CCCCC1,activation,[1],25%
same,Potency,[2],inactive
same,Potency,[3],inactive
CNC(=O)c1c(-c2ccc(F)cc2)oc2cc(N(CCO)S(C)(=O)=O)c(C3CC3)cc12,activation,[1],-6.02% and -15.2%
same,Potency,[2],inactive
same,Potency,[3],inactive
same,viability,[4],119%
same,Potency,[5],inactive
same,Potency,[6],inactive
same,Potency,[7],inactive
same,Potency,[8],inactive
same,Potency,[9],inactive
COc1ccc(F)c(F)c1C(=O)c1cnc(NC2CCN(S(C)(=O)=O)CC2)nc1N,Potency,[1],2.73 µM (active) and 2.69 µM (active)
same,Potency,[2],inactive
same,Potency,[3],inactive
same,Potency,[4],2090 nM (active)
same,Potency,[5],1860 nM (active)
same,Potency,[6],1320 nM (active)
same,Potency,[7],2350 nM (active)
same,Potency,[8],1660 nM (active)
same,Potency,[9],2090 nM (active)
COc1ccc(CNc2nc(N(CCO)CCO)nc3c2ncn3C(C)C)cc1,Potency,[1],8.49 µM (active)
same,Potency,[2],inactive
same,Potency,[3],inactive
same,Potency,[4],8330 nM (active)
same,Potency,[5],8330 nM (active)
same,Potency,[6],6610 nM (active)
same,Potency,[7],7420 nM (active)
same,Potency,[8],7420 nM (active)
same,Potency,[9],3320 nM (active)
COc1cc(/C=C/C(=O)OC2CC(C)=C(C(=O)O)/C2=C/CO[C@@H]2O[C@H](CO)[C@@H](O)[C@H](O)[C@H]2O)ccc1O (stereo partly drawn),activation,[1],-8.93%
same,Potency,[2],inactive
same,Potency,[3],inactive
NC(=O)c1cccc2[nH]c(-c3ccc([C@H]4CCCN4)cc3F)nc12,activation,[1],28.6%
same,Potency,[2],inactive
same,Potency,[3],inactive
same,Potency,[4],20900 nM (active)
same,Potency,[5],20900 nM (active)
same,Potency,[6],16600 nM (active)
CC(=O)OC1C=C(C(=O)O)C2(CO)CCC(C)C(C)(CCc3ccoc3)C2C1 (stereo not drawn),activation,[1],-25.2%
same,Potency,[2],inactive
same,Potency,[3],inactive
Cn1cc(-c2[nH]c3cc(NC(=O)[C@H](N)C4CCCCC4)cc4c3c2C=NNC4=O)cn1,activation,[1],23.5%
same,Potency,[2],inactive
same,Potency,[3],inactive
same,Potency,[4],16600 nM (active)
same,Potency,[5],5250 nM (active)
same,Potency,[6],263 nM (active)
same,Potency,[7],1050 nM (active)
same,Potency,[8],1050 nM (active)
Cc1cnc(Nc2ccc(F)cc2Cl)nc1-c1c[nH]c(C(=O)N[C@H](CO)c2cccc(Cl)c2)c1,activation,[1],12% and 13.4%
same,Potency,[2],inactive
same,Potency,[3],inactive
same,Potency,[4],23500 nM (active)
same,Potency,[5],4680 nM (active)
same,Potency,[6],20900 nM (active)
same,Potency,[7],18600 nM (active)
same,Potency,[8],20900 nM (active)
same,Potency,[9],16600 nM (active)
CC1(C)CC(=O)c2c(C(F)(F)F)nn(-c3ccc(C(N)=O)c(NC4CCC(O)CC4)c3)c2C1 (stereo not drawn),activation,[1],11.9% and -1.67%
same,Potency,[2],inactive
same,Potency,[3],inactive
same,Potency,[4],148 nM (active)
same,Potency,[5],74.2 nM (active)
same,Potency,[6],37.2 nM (active)
same,Potency,[7],93.4 nM (active)
same,Potency,[8],105 nM (active)
CCn1nnc2c(N3CCOCC3)nc(-c3ccc(NC(=O)Nc4ccc(C(=O)N5CCN(C)CC5)cc4)cc3)nc21,activation,[1],37.4% and 20.5%
same,Potency,[2],inactive
same,Potency,[3],inactive
same,Potency,[4],1860 nM (active)
same,Potency,[5],263 nM (active)
same,Potency,[6],166 nM (active)
same,Potency,[7],148 nM (active)
same,Potency,[8],186 nM (active)
CC1OC(OC2C(OC(=O)[C@]34CCC(C)(C)C[C@H]3C3=CCC5[C@@]6(C)CC[C@H](OC7OC(C(=O)O)C(O)C(O)C7O)C(C)(C)C6CC[C@@]5(C)[C@]3(C)CC4O)OC(CO)C2O)C(O)C(O)C1OC1OCC(O)C(O)C1O (stereo partly drawn),activation,[1],-3.82%
same,Potency,[2],inactive
same,Potency,[3],inactive
C=CCn1c(=O)c2cnc(Nc3ccc(N4CCN(C)CC4)cc3)nc2n1-c1cccc(C(C)(C)O)n1,Potency,[1],21.7 µM (active) and 2.69 µM (active)
same,Potency,[2],inactive
same,Potency,[3],inactive
same,Potency,[4],1320 nM (active)
same,Potency,[5],1660 nM (active)
same,Potency,[6],742 nM (active)
same,Potency,[7],296 nM (active)
same,Potency,[8],833 nM (active)
same,Potency,[9],742 nM (active)
same,Potency,[10],742 nM (active)
COc1c(OCCCN2CCOCC2)ccc2c3n(c(=NC(=O)c4cnc(N)nc4)nc12)CCN3,activation,[1],8.4% and -29.5%
same,"activity change, negative = inhibition",[2],-4.59% [at 11.2 µM]
same,"activity change, negative = inhibition",[3],13.9% [at 11.2 µM]
same,Potency,[4],1080 nM (active)
same,Potency,[5],34 nM (active)
same,Potency,[6],85.5 nM (active)
same,Potency,[7],959 nM (active)
same,Potency,[8],42.8 nM (active)
